The supplement of paper PMC10849652
About 7,900 targets were measured; listed, in parts, are those with a hit and a random draw of the rest. About 0.6% of all pairs of compound and target were hits. Values without a mark were called inactive.

Key:
Assay in all cases: log2 fold change, soluble protein after heating vs DMSO (PISA); higher = thermal stabilisation; K562 cells, 10 uM, 30 min; active = over 0.2 and 3.5 SD of the protein, either way, in both replicates (recomputed)
[1] = compound: CS(=O)(=O)c1ccc(-c2cnc(N)c(C(=O)Nc3ccccc3)n2)cc1
Outline: (§1)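 K562 cells at 2×10^6 cells/mL were treated with 10 μM compound for 30 min. Aliquots were heated for 3 min across 48°C-58°C, pooled, and extracted in PBS with 0.5% NP-40 at 4°C; soluble protein was the supernatant after 21,000xg for 90 min. Soluble protein was quantified by TMTpro 16plex LC-MS/MS with channel sums equalised, and reported as log2 fold change in thermal stability against DMSO controls, with values from duplicates.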

[2] = compound: C[C@@H](Oc1cc(-c2cnn(C3CCNCC3)c2)cnc1N)c1c(Cl)ccc(F)c1Cl [crizotinib]
Outline: as §1

[3] = compound: C[C@@H]1COCCN1C2=NC(=NC(=C2)C3(CC3)S(=O)(=O)C)C4=C5C=CNC5=CC=C4
Outline: as §1

[4] = compound: C[C@H](C1=CC=C(C=C1)C(=O)NC2=C3C=CNC3=NC=C2)N
Outline: as §1

[5] = compound: C[C@H](Nc1ncnc2nc[nH]c12)c1cc2cccc(Cl)c2c(=O)n1-c1ccccc1 [duvelisib]
Outline: as §1

[6] = compound: Cc1cc(Nc2cc(CN3CCOCC3)c3nc(C)c(Cc4ccc(Cl)cc4F)n3n2)n[nH]1 [gandotinib]
Outline: as §1

[7] = compound: Cc1cc(Nc2cc(N3CCN(C)CC3)nc(Sc3ccc(NC(=O)C4CC4)cc3)n2)n[nH]1 [tozasertib]
Outline: as §1

[8] = compound: Cc1cc(SCc2sc(-c3ccc(C(F)(F)F)cc3)nc2C)ccc1OCC(=O)O
Outline: as §1

[9] = compound: Cc1ccc(-n2nc(C(C)(C)C)cc2NC(=O)Nc2ccc(OCCN3CCOCC3)c3ccccc23)cc1 [doramapimod]
Outline: as §1

[10] = compound: Cc1ccc(C(=O)N(CCCN)[C@@H](c2nc3cc(Cl)ccc3c(=O)n2Cc2ccccc2)C(C)C)cc1 [ispinesib]
Outline: as §1

[11] = compound: Cc1ccc(NC(=O)c2ccc(CN3CC[C@H](N(C)C)C3)c(C(F)(F)F)c2)cc1Nc1nccc(-c2cncnc2)n1 [bafetinib]
Outline: as §1

[12] = compound: Cc1cccc(CC(=O)N2CCc3c2ccc(-c2cn(C)c4ncnc(N)c24)c3F)n1
Outline: as §1

[13] = compound: Cc1cn(-c2cc(NC(=O)c3ccc(C)c(Nc4nccc(-c5cccnc5)n4)c3)cc(C(F)(F)F)c2)cn1 [nilotinib]
Outline: as §1

[14] = compound: Cc1nc(Nc2n[nH]c3c2CN(C(=O)N[C@H](CN(C)C)c2ccccc2)C3(C)C)c2sccc2n1
Outline: as §1

[15] = compound: Cc1nc(Nc2ncc(C(=O)Nc3c(C)cccc3Cl)s2)cc(N2CCN(CCO)CC2)n1 [dasatinib]
Outline: as §1

[16] = compound: Cc1ncc(-c2ccnc(Nc3ccc(S(C)(=O)=O)cc3)n2)n1C(C)C
Outline: as §1

[17] = compound: Cn1cc(-c2ccc3c(c2)CCN3C(=O)Cc2cccc(C(F)(F)F)c2)c2c(N)ncnc21
Outline: as §1

[18] = compound: Cn1cc(-c2ccc3nnc(C(F)(F)c4ccc5ncccc5c4)n3n2)cn1
Outline: as §1

[19] = compound: Cn1cncc1[C@@](N)(c1ccc(Cl)cc1)c1ccc2c(c1)c(-c1cccc(Cl)c1)cc(=O)n2C [tipifarnib]
Outline: as §1

[20] = compound: FC(F)(F)c1ccc(/C=C/c2nc(COc3ccc(CCCCn4ccnn4)cc3)co2)cc1 [mubritinib]
Outline: as §1

UniProt O00748, sequence (O00748 whole entry, looked up): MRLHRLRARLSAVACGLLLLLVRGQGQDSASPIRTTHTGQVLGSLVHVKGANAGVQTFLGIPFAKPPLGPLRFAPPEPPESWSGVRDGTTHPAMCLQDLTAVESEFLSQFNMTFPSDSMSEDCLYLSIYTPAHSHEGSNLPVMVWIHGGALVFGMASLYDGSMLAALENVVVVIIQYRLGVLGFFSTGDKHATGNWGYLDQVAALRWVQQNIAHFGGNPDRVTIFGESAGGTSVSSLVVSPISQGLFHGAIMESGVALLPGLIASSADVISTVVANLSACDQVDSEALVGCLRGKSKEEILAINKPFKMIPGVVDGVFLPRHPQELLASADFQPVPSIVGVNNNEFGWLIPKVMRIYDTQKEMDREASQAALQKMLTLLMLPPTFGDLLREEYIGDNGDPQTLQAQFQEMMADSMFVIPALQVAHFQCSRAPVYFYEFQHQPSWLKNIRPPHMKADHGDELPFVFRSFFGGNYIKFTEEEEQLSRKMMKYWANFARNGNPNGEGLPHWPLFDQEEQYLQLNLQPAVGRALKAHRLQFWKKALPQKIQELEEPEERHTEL
UniProt P19784, sequence (P19784 whole entry, looked up): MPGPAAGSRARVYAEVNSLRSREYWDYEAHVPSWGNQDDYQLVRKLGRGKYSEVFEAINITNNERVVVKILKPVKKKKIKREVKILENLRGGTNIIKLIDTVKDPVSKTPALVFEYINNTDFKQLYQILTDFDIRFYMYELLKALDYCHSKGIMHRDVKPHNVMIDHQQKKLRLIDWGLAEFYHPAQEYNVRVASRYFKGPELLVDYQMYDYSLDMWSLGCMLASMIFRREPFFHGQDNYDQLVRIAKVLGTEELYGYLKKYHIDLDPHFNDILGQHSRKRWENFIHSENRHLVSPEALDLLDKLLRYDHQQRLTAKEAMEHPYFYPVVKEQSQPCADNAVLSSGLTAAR
UniProt Q6NZI2, sequence (Q6NZI2 whole entry, looked up): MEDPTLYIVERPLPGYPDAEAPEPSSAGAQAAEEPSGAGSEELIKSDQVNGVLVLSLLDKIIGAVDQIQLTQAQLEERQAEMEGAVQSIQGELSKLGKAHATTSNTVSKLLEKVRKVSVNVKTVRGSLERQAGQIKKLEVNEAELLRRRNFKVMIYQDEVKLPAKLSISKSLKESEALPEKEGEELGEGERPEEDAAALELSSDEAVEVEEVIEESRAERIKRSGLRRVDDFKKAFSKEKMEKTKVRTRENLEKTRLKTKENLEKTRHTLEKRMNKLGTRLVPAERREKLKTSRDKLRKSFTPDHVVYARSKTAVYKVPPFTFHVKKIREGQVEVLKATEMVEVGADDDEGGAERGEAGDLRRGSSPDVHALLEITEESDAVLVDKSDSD
UniProt Q9NZN8, sequence (Q9NZN8 whole entry, looked up): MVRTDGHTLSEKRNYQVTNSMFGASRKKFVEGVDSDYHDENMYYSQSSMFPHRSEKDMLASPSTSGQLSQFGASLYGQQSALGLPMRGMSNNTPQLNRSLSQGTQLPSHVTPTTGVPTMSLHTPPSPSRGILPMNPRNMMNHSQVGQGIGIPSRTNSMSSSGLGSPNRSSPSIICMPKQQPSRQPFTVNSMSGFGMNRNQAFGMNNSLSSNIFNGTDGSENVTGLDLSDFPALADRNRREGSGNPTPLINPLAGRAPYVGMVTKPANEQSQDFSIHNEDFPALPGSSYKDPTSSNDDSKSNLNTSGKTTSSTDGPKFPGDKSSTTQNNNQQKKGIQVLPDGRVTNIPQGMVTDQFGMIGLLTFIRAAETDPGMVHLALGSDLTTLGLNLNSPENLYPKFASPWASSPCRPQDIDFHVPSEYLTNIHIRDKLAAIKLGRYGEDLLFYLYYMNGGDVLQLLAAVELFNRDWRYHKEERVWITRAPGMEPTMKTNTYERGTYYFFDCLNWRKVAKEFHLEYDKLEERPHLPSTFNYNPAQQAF
UniProt P35219, sequence (P35219 whole entry, looked up): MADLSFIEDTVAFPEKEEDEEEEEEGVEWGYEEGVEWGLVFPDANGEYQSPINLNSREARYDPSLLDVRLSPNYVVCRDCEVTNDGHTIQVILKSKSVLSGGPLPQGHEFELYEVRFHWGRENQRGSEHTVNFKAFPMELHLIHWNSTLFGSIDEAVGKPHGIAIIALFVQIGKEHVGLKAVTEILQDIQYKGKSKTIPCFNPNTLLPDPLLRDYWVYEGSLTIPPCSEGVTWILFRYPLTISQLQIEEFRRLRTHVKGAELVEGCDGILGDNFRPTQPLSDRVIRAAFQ
UniProt Q5T5Y3, sequence (Q5T5Y3 whole entry, looked up): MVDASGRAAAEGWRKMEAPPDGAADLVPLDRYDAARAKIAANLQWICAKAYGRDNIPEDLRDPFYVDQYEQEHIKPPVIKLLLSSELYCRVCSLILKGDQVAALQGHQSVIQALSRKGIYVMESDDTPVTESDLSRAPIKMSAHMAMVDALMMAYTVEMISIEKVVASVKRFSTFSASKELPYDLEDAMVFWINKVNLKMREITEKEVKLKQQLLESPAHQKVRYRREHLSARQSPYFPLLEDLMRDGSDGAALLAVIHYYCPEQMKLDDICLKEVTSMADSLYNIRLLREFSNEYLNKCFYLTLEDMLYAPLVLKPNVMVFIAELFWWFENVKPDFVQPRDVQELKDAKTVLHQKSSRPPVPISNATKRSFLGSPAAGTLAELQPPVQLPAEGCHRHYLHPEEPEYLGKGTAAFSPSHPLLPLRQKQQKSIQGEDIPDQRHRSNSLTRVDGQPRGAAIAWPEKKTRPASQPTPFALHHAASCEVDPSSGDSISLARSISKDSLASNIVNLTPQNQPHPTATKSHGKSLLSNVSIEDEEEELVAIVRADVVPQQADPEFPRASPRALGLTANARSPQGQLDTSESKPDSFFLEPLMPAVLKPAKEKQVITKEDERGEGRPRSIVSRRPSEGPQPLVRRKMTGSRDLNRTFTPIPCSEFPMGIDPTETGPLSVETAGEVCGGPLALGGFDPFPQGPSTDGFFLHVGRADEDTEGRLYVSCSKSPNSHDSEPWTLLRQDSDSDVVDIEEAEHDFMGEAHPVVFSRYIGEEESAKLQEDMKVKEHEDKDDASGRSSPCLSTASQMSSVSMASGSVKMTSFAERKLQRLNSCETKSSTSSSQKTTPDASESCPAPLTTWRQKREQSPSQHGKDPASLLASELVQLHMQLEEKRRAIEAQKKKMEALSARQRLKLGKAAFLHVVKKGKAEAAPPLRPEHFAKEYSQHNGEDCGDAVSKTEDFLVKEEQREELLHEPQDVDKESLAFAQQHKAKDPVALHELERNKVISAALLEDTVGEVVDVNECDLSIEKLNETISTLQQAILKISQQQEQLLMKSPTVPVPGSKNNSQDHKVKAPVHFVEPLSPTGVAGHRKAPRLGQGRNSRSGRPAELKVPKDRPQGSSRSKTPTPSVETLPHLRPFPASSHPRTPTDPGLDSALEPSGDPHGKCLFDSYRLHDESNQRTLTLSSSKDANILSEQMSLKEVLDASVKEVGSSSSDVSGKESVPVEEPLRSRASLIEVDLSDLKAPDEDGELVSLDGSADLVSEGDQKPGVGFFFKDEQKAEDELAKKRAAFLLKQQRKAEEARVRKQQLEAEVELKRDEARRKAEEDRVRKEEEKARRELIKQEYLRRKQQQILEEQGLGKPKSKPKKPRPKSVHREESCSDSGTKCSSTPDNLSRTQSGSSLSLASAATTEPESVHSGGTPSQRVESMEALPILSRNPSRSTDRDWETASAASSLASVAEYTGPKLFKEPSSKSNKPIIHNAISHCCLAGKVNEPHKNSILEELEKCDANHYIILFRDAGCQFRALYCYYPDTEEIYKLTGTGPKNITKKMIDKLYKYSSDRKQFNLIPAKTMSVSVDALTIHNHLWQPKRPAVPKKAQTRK
UniProt Q9H444, sequence (Q9H444 whole entry, looked up): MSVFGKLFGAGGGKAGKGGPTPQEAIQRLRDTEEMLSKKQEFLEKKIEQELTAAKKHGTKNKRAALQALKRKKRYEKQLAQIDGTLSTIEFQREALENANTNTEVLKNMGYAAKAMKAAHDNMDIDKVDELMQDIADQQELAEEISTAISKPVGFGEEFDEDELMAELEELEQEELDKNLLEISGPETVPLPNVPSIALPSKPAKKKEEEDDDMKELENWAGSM
UniProt Q9Y646, sequence (Q9Y646 whole entry, looked up): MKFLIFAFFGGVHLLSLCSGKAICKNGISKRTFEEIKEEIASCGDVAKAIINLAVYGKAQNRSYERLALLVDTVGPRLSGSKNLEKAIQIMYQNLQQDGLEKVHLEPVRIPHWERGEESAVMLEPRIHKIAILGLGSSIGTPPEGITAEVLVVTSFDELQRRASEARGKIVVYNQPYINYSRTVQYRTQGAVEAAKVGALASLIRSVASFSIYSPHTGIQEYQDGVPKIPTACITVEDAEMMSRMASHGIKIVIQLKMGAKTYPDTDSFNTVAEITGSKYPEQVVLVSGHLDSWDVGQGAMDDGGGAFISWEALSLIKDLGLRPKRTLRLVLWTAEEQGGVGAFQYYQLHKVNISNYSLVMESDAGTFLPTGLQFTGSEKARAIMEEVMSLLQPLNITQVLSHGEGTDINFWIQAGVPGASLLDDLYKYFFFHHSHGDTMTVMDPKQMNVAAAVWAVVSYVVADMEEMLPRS
UniProt Q00535, sequence (Q00535 whole entry, looked up): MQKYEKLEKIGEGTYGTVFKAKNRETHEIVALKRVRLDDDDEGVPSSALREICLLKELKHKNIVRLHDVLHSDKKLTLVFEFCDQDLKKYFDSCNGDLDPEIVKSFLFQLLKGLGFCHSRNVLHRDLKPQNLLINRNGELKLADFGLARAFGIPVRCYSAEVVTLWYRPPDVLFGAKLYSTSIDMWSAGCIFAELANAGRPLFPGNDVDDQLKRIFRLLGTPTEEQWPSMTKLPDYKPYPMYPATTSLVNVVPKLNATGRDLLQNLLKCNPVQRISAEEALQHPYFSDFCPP

| Target | log2 fold change [1] | log2 fold change [2] | log2 fold change [3] | log2 fold change [4] | log2 fold change [5] | log2 fold change [6] | log2 fold change [7] | log2 fold change [8] | log2 fold change [9] | log2 fold change [10] | log2 fold change [11] | log2 fold change [12] | log2 fold change [13] | log2 fold change [14] | log2 fold change [15] | log2 fold change [16] | log2 fold change [17] | log2 fold change [18] | log2 fold change [19] | log2 fold change [20] |
| --- | --- | --- | --- | --- | --- | --- | --- | --- | --- | --- | --- | --- | --- | --- | --- | --- | --- | --- | --- | --- |
| CA8 (UniProt P35219) | 0.003 | -0.008 | 0.117 | -0.06 | 0.1 | -0.064 | 0.122 | 0.096 | -0.066 | 0.103 | -0.042 | 0.079 | 0.006 | -0.017 | -0.187 | -0.01 | 0.083 | -0.063 | -0.064 | 0.06 |
| CES2 isoform 4 (UniProt O00748) | 0.162 | 0.154 | 0.03 | -0.079 | 0.019 | 0.048 | -0.093 | -0.188 | 0.144 | -0.047 | -0.006 | -0.104 | 0.274 | -0.045 | 0.119 | -0.036 | 0.489 (active) | 0.166 | 0.28 | 0.111 |
| CAMSAP1 isoform 3 (UniProt Q5T5Y3) | 0.05 | -0.11 | 0.073 | 0.041 | -0.019 | -0.039 | -0.04 | 0.02 | 0.008 | -0.124 | -0.019 | -0.05 | 0.043 | -0.061 | -0.144 | -0.055 | 0.091 | -0.021 | -0.132 | -0.005 |
| CNOT2 (UniProt Q9NZN8) | 0.028 | -0.019 | 0.038 | 0.046 | -0.021 | -0.045 | -0.006 | 0.077 | -0.012 | -0.02 | -0.002 | 0 | 0.048 | -0.063 | -0.035 | 0.01 | -0.055 | 0.022 | -0.063 | 0.054 |
| CSNK2A2 (UniProt P19784) | 0.068 | -0.132 | 0.039 | -0.234 (active) | 0.032 | -0.097 | -0.029 | 0.013 | 0.007 | 0.084 | -0.042 | -0.008 | -0.009 | 0.016 | -0.056 | -0.019 | -0.009 | 0.038 | -0.033 | -0.019 |
| CFAP36 isoform 2 (UniProt Q96G28) | -0.013 | -0.201 | 0.078 | -0.394 (active) | 0.133 | -0.048 | 0.587 (active) | -0.007 | 0.096 | -0.053 | 0.022 | -0.055 | – | – | 0.014 | – | -0.047 | 0.128 | 0.002 | 0 |
| CPSF3 (UniProt Q9UKF6) | -0.004 | 0.01 | 0.013 | -0.006 | 0.011 | -0.052 | 0.117 | 0.031 | 0 | -0.003 | -0.052 | 0.041 | -0.006 | -0.073 | -0.082 | -0.023 | -0.071 | -0.023 | -0.027 | 0.02 |
| CAVIN1 (UniProt Q6NZI2) | -0.023 | -0.046 | -0.34 | 0.174 | -0.131 | 0.145 | 0.058 | 0.06 | 0.135 | 0.067 | 0.114 | 0.004 | -0.047 | 0.104 | -0.001 | -0.11 | -0.157 | -0.204 | 0.125 | -0.067 |
| CPSF1 (UniProt Q10570) | -0.015 | -0.021 | -0.185 | 0.048 | 0.064 | -0.068 | -0.032 | 0.161 | 0.09 | 0.036 | 0.026 | -0.007 | 0.065 | -0.002 | -0.037 | -0.014 | -0.077 | -0.14 | 0.026 | -0.007 |
| CRYM-AS1 (UniProt A6NIL9) | 0.2 | -0.077 | -0.132 | -0.08 | -0.035 | -0.299 | -0.079 | -0.024 | -0.144 | 0.022 | 0.063 | 0.048 | -0.023 | -0.426 | -0.108 | -0.28 | -0.015 | -0.189 | – | 0.114 |
| CDK5 (UniProt Q00535) | 0.019 | -0.076 | 0.037 | -0.022 | 0.001 | -0.003 | -0.055 | 0.008 | 0.088 | -0.033 | -0.091 | 0.035 | -0.055 | -0.142 | -0.078 | -0.034 | -0.033 | -0.031 | -0.054 | -0.103 |
| CPQ (UniProt Q9Y646) | -0.013 | -0.023 | -0.001 | 0.049 | -0.113 | 0.055 | 0.004 | -0.058 | 0.03 | 0.011 | -0.207 (active) | 0 | 0.017 | 0.053 | 0.069 | -0.046 | 0.012 | -0.025 | 0.031 | 0.044 |
| CHMP4B (UniProt Q9H444) | -0.067 | -0.036 | -0.011 | -0.022 | -0.004 | -0.075 | -0.037 | -0.014 | 0.005 | -0.008 | -0.078 | 0.061 | -0.027 | 0.007 | 0.017 | -0.023 | 0.012 | -0.013 | 0.053 | 0.051 |
| CCNB1 (UniProt P14635) | -0.002 | -0.021 | -0.044 | -0.024 | 0.06 | -0.004 | -0.042 | -0.025 | -0.011 | 0.043 | -0.018 | 0.009 | 0.04 | -0.156 | 0.02 | -0.025 | 0.006 | 0.003 | 0.02 | 0.08 |
| C19orf53 (UniProt Q9UNZ5) | -0.125 | 0.092 | -0.553 | 0.404 | -0.15 | 0.316 | 0.022 | 0.03 | 0.174 | -0.13 | 0.271 | 0.034 | 0.029 | 0.139 | 0.222 | 0.023 | -0.207 | -0.083 | 0.165 | -0.13 |
